# Source: PubChem BioAssay (NCATS)
# Results filed as inconclusive are left out. Active and inactive are the calls of the source. Unless noted, the call rests on the fitted dose curve; in most records, active means well fitted inhibition curve with a large enough effect; inconclusive means small, poorly fitted or top-dose-only effect; inactive means no such curve, though single readings can be large or run the other way.
# Columns and labels:
# [1] = qHTS profiling of the MIPE4 collection as inhibitors of Plasmodium falciparum (DD2) proliferation (AID 743345; call rule not given here); conditions: P. falciparum Dd2 in erythrocytes, SYBR Green DNA, 72 h; at 28.5 µM (top of the series) unless noted
# Outline: (§1)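 Erythrocytes infected with P. falciparum (0.3% parasitemia, 2.5% hematocrit) incubated with compounds 72 h at 37 C, 5% CO2. Lysis with saponin/Triton buffer containing SYBR Green I, overnight at room temperature in the dark; DNA fluorescence (485/535 nm) normalised to 0.29 uM artemisinin and DMSO.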
# [2] = qHTS profiling of the MIPE4 collection as inhibitors of Plasmodium falciparum (DD2) proliferation (Rep 2) (AID 743346; call rule not given here); conditions: P. falciparum Dd2 in erythrocytes, SYBR Green DNA, 72 h; at 28.5 µM (top of the series) unless noted
# Outline: as §1
# [3] = qHTS profiling of the MIPE4 collection as inhibitors of Plasmodium falciparum (HB3) proliferation (AID 743347; call rule not given here;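 further: plate controls were DMSO vehicle wells for no effect and artemisinin wells for full effect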); conditions: P. falciparum HB3 in erythrocytes, SYBR Green DNA, 72 h; at 28.5 µM (top of the series) unless noted
# Outline: as §1
# [4] = High-throughput drug toxicity screening in the BPDCN cell line Gen2.2 (AID 1224824; call rule not given here;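 further: cells exposed to compounds for 48 h before reading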); conditions: Gen2.2 BPDCN cells; at 45.8 µM (top of the series) unless noted
# Outline: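 Gen2.2, 500 cells/well, phenol red-free RPMI/10% FBS/Pen-Strep; 48 h cpd, 37 °C/5% CO2; CTG lum, 15 min RT. Norm: DMSO = 100%, bortezomib 9.2 uM final = 0%.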
# [5] = High-throughput drug toxicity screening in the BPDCN cell line Cal-1 (AID 1224825; call rule not given here); conditions: Cal-1 BPDCN cell viability, qHTS; at 45.8 µM (top of the series) unless noted
# Outline: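 Exponentially growing Cal-1 cells, 500 per well in phenol red-free RPMI with 10% FBS, were exposed to compounds for 48 h at 37 °C, 5% CO2. Viability was read by CellTiter-Glo luminescence and normalised to DMSO (100%) and 9.2 uM bortezomib (0%).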
# [6] = qHTS assay for measurement of the activity of small molecule inhibitors on Zika virus induced Caspase-3 activity in human iPSC derived neural progenitor cells (hNPCs) (AID 1224857); further: nearly all actives have a fitted effect of over 65% in size; further: potency means the concentration at half of the fitted maximal effect
# Outline: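 Percent inhibition of virus-induced caspase-3/7 luminescence (Caspase-Glo), scaled between uninfected cells and Zika-infected cells. hNPCs received compound 1 hr before ZIKV at 2 FFU/cell, with 6 hours infection at 37 C.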
# [7] = qHTS assay for measurement of the activity of small molecule inhibitors on Zika virus induced Caspase-3 activity in human astrocytoma cells (AID 1224859);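 further: plate controls were ZIKV-infected untreated cells for no effect and uninfected cells for full effect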
# Outline: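 Luminescent caspase-3/7 read-out (30 min reagent, room temperature) in human SNB-19 cells infected 6 h with ZIKV (2 FFU/cell) after 1 h compound pre-incubation; Data were normalised to uninfected and infected wells.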
# [8] = qHTS Screen of the MIPE 4.0 Collection Against Ewings Sarcoma (RDES) (AID 1259252); further: nearly all actives have a fitted effect of over 35% in size; further: potency means the concentration at half of the fitted maximal effect
# Outline: (§2)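 Here, cells in 5% FBS RPMI were exposed for two days (48 h) to compound dilutions added four hours after plating. ATP-based CellTiter-Glo luminescence measured viability, normalized to vehicle and no-cell blanks.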
# [9] = qHTS Screen of the MIPE 4.0 Collection Against Ewings Sarcoma (EW8) (AID 1259255); further: nearly all actives have a fitted effect of over 35% in size; further: potency means the concentration at half of the fitted maximal effect;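 on viability: 100% = DMSO-treated cells and 0% = medium-only wells without cells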
# Outline: as §2
# [10] = qHTS Screen of the MIPE 4.0 Collection Against Ewings Sarcoma (TC32) (AID 1259256); further: nearly all actives have a fitted effect of over 45% in size; further: potency means the concentration at half of the fitted maximal effect
# Outline: as §2
# [11] = qHTS profiling of the MIPE4 collection as inhibitors of Plasmodium falciparum (3D7) proliferation (AID 743344; call rule not given here;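 further: scaled between DMSO vehicle wells and 0.29 µM artemisinin as full inhibition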); conditions: P. falciparum 3D7 in erythrocytes, SYBR Green DNA fluorescence, 72 h; at 28.5 µM (top of the series) unless noted
# Outline: as §1
# [12] = qHTS Screen of the MIPE 4.0 Collection Against Ewings Sarcoma (TC71) (AID 1259253);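 further: 100% = DMSO-treated cells and 0% = medium-only wells without cells; nearly all actives have a fitted effect of over 40% in size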
# Outline: as §2
SMILES,"parasite growth remaining, % of DMSO control (lower = more inhibition) [1] [%]","parasite growth, % of control (lower = inhibition) [2]","growth, % of control [3]","cell viability, % of control (lower = more cytotoxic) [4]",viability (% of control) [5],Potency [6],Potency [7],Potency [8],Potency [9],Potency [10],"parasite growth, % of DMSO control [11]",Potency [12]
NC(=O)N1CCC(CC(=O)N2CCC([C@H]3c4ncc(Br)cc4CCc4cc(Cl)cc(Br)c43)CC2)CC1,10.6,13.1%,9.54%,82.6%,6.4%,inactive,inactive,20.9 µM (active),16.6 µM (active),0.372 µM (active),–,–
CN(C)CC[C@H](c1ccc(Cl)cc1)c1ccccn1,57,36.2%,95.2%,120%,98.4%,inactive,inactive,inactive,inactive,inactive,–,–
O=C1NC(=O)[C@@H](c2cn3c4c(cccc24)CCC3)[C@H]1c1c[nH]c2ccccc12,94.8,86.1%,60.4%,4.68%,14.9%,inactive,inactive,0.296 µM (active),0.235 µM (active),0.166 µM (active),54.8%,–
NC(=O)c1cccc(-c2cccc(OC(=O)NC3CCCCC3)c2)c1,–,–,94.2%,128%,91.7%,inactive,inactive,inactive,inactive,inactive,–,inactive
CC(N[C@H]1CCCC[C@H]1NC(=O)c1ccc(Cl)cc1)c1cccc2ccccc12 (some centres undefined),–,–,–,114%,20.6%,inactive,inactive,inactive,inactive,inactive,–,–
C[C@](Cc1c[nH]c2ccccc12)(NC(=O)OC1C2CC3CC(C2)CC1C3)C(=O)NC[C@H](NC(=O)CCC(=O)O)c1ccccc1 (some centres undefined),36.8,30.8%,–,308%,4.7%,inactive,inactive,inactive,inactive,inactive,10%,–
CC1(C)O[C@@H]2C[C@H]3[C@@H]4CCC5=CC(=O)C=C[C@]5(C)[C@@H]4[C@@H](O)C[C@]3(C)[C@]2(C(=O)CO)O1,49.3,7.43%,5.96%,97.8%,46.1%,inactive,inactive,inactive,inactive,inactive,7.1%,–
NC(=O)Nc1sc(-c2ccc(F)cc2)cc1C(N)=O,8.68,9.96%,3.76%,3.62%,3.13%,inactive,inactive,1.05 µM (active),3.72 µM (active),1.48 µM (active),6.58%,–
CC(C=CC=C(C)C=CC1=C(C)CCCC1(C)C)=CC=CC=C(C)C=CC=C(C)C=CC1=C(C)CCCC1(C)C,92.7,28.1%,7.95%,8%,10%,inactive,inactive,8.33 µM (active),14.8 µM (active),16.6 µM (active),11.9%,–
CCOC(=O)C1=C(C)NC(=S)NC1c1cccc(O)c1 (centres undefined),93.6,85.5%,39%,48.9%,19.3%,inactive,inactive,0.264 µM (active),0.0935 µM (active),inactive,90.7%,–
Cn1cc(C[C@@H](N)C(=O)O)c2ccccc21,–,107% [at 9.64 µM],98.8% [at 9.64 µM],152% [at 23.2 µM],126% [at 23.2 µM],inactive,inactive,inactive,inactive,inactive,103% [at 9.64 µM],–
C#C[C@]1(O)CC[C@@H]2[C@@H]3CCC4=CC(=O)CC[C@@H]4[C@H]3CC[C@@]21CC,79.2,51.5%,61.1%,146%,114%,inactive,inactive,inactive,inactive,inactive,28%,–
Cn1cc(C2=C(c3c4n(c5ccccc35)CCC(CN)C4)C(=O)NC2=O)c2ccccc21 (centres undefined),5.71,11%,–,3.32%,2.84%,inactive,inactive,16.6 µM (active),18.7 µM (active),20.9 µM (active),–,–
N=c1ccn2c(n1)O[C@H]1[C@@H](O)[C@@H](CO)O[C@H]12,119,83.2%,73.8%,70.9%,11.2%,inactive,inactive,0.332 µM (active),1.05 µM (active),0.372 µM (active),82.9%,–
COc1ccc(CCC(=O)c2c(O)cc(O[C@@H]3O[C@H](CO)[C@@H](O)[C@H](O)[C@@H]3O[C@@H]3O[C@@H](C)[C@H](O)[C@@H](O)[C@@H]3O)cc2O)cc1O,17.8,41.2%,6.55%,77%,106%,inactive,inactive,9.35 µM (active),10.5 µM (active),9.35 µM (active),6.07%,–
CN[C@H]1[C@@H](O)[C@@H]2O[C@@H]3O[C@H](C)CC(=O)[C@]3(O)O[C@@H]2[C@@H](NC)[C@H]1O,85.6,19.2%,6.56%,9.59%,5.36%,16.6 µM (active),inactive,0.0526 µM (active),1.32 µM (active),1.05 µM (active),6.52%,–
